# Bioassay records: PubChem BioAssay, National Center for Advancing Translational Sciences (NCATS)
# AID923 = qHTS Assay for Allosteric/Competitive Inhibitors of Caspase-1: Spectroscopic Profiling in AFC Spectral Region. compound fluorescence, AFC spectral region (405/520 nm). Potency, µM (highest dose often 57.5 µM), without a hit: top-dose fluorescence increase, usual class: activators. hit rate 1.1% among 75,000. AID 923, 2007; note: potency is the fitted concentration of half-maximal effect; 0% is about no effect
#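 Baseline compound fluorescence (AFC region, 405 nm ex/520 nm em) taken from the intercept of kinetic reads with 50 nM caspase-1 and 5 uM Ac-WEHD-AFC; normalized to an on-plate AFC standard curve; compounds titrated up to 57 uM.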
# HADH2 inhib = qHTS Assay for Inhibitors of HADH2 (Hydroxyacyl-Coenzyme A Dehydrogenase, Type II); recombinant HADH2, NADH fluorescence, beta-hydroxybutyryl-CoA; Potency, µM (top dose mostly 57.1 µM), without a hit: at the top dose activity change, negative = inhibition, most hits filed as inhibitors; hit rate 3.4% among 73,000; note: potency is the fitted concentration of half-maximal effect; % is set by controls: 0 for no effect and ±100 for the full control effect; nearly all actives have a fitted effect of over 60% in size
# Target sequence (Q99714 whole entry, looked up, one chain of several): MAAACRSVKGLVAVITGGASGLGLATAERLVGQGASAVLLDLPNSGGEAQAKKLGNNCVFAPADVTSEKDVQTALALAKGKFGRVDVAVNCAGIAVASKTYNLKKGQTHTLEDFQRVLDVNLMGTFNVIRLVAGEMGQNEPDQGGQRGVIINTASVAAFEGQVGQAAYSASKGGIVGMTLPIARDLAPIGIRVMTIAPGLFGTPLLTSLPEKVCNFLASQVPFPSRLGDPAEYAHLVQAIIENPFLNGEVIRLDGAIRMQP
#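 Activity measured as NADH fluorescence gain (360/450 nm), taken as the change between first and last reads of a 4-min kinetic run. Conditions: pH 9.0 Tris buffer, 20 nM E. coli-expressed His-tagged enzyme, 1 mM NAD+, 90 uM beta-hydroxybutyryl-CoA; 15-min compound preincubation.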
# A350 autofl = qHTS Assay for Spectroscopic Profiling in A350 Spectral Region; Compound autofluorescence, 340/450 nm, Alexa 350 dye-equivalents; hits give high values; max dye-equivalent concentration, M; hit rate 11% among 59,000; AID 590, 2007; in the data active = max dye-equivalent concentration above about 10 nM; inconclusive = mostly about 1.1 nM to 9.6 nM
# HSD17B inhib = qHTS Assay for Inhibitors of HSD17B4, hydroxysteroid (17-beta) dehydrogenase 4 | 3-hydroxyacyl-CoA dehydrogenase type-2 (Homo sapiens), Q99714 | recombinant HSD17B10, NADH fluorescence kinetic | Potency, µM (titrated, usually from 57.1 µM), for the others: at the top dose activity change, negative = inhibition, most hits filed as inhibitors | hit rate 7.6% among 75,000 | AID 893, 2007;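 note: the protocol describes HADH2 (HSD17B10) and not the HSD17B4 of the title; potency is the fitted concentration of half-maximal effect; % is set by controls: 0 for no effect and ±100 for the full control effect; nearly all actives have a fitted effect of over 70% in size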
#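 His-tagged E. coli-expressed HADH2 at 20 nM in 100 mM Tris-HCl pH 9.0 with 0.01 % Tween-20, preincubated 15 min with compound at room temperature. Reaction with 1 mM NAD+ and 90 uM beta-hydroxybutyryl coenzyme A; NADH fluorescence (360/450 nm) read kinetically over 4 min, last minus first point.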
# 4-MU autofl = qHTS Assay for Spectroscopic Profiling in 4-MU Spectral Region; compound autofluorescence, 340/450 nm, 4-MU equivalents; hits give high values; max dye-equivalent concentration, M; hit rate 11% among 59,000; in the data active = max dye-equivalent concentration above about 10 nM; inconclusive = mostly about 1.1 nM to 9.6 nM
#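 Compounds in 100 mM Tris, pH 8.0, incubated 15 min at room temperature, then fluorescence read at 340 nm excitation/450 nm emission. Signal converted to 4-MU dye-equivalent concentration using an on-plate six-point 4-MU standard curve.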
# An asterisk follows results filed as active; i = inactive; ? = inconclusive; . = not tested or not shown; [ ] = remark or other dose. An excerpt weighted towards active compounds, which were near 13% of everything screened. Unless noted, calls come from the whole dose curve; as a rule, active = well fitted curve in the direction sought with a large enough effect; inconclusive = small, poorly fitted or top-dose-only effect, or another doubt; inactive = no such curve, though single readings can be large; an effect the other way counts as inactive or inconclusive.
SMILES,AID923,HADH2 inhib,A350 autofl,HSD17B inhib,4-MU autofl
CCCCN1Cc2cc(C(=O)c3cc(F)ccc3O)cnc2NC1=O,3%,3%,1.5e-08M*,?,1.4e-08M*
COC(=O)N1CCC2(CCCN(C(=O)Nc3ccc(OC)cc3)C2)CC1,0%,-1%,i,4%,i
O=S1(=O)N[C@H]2CC[C@@H]3NS(=O)(=O)N[C@H]4CC[C@H](N1)N4S(=O)(=O)N23,-1%[11.5 µM],-10%[11.4 µM],i,-7%[11.4 µM],i
Cc1ccc(-c2ccc(CCC(=O)O)n2NC(=O)c2ccco2)cc1,0%,-3%,1.5e-08M*,-3%,1.2e-08M*
CCOC(=O)N/N=C1/C[C@@H](O)[C@@H](O)[C@@H]2[C@@H]3C(=O)N([C@@H](C)c4ccccc4)C(=O)[C@H]3CC[C@H]12,2%[11.5 µM],8%[11.4 µM],.,0%[11.4 µM],.
CCn1c2ccccc2c2cc(/C=N/n3cnnc3)ccc21,15%,25µM*,3.1e-07M*,25µM*,3.2e-07M*
O=c1c(-c2cccc(Cl)c2)nc2cncnc2n1Cc1ccc(F)cc1,3%,0%,i,-12%,i
